Sampled rows, rich in hits. Any-hit rate of the full collection: about 1.3%.
Keap1 Nrf2 FP – Keap1-Nrf2 (human) interaction inhibition; Keap1 Kelch-Nrf2 peptide fluorescence polarization, 1536-well; 340,000 compounds, 0.15% hits; Q14145; inhibition, % at 9.4 µM; in the data active = inhibition above about 12%;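 note: human Keap1 Kelch domain with fluorescein labeled Nrf2 9mer peptide probe; 0% = neutral control wells and 100% = peptide positive control; higher means more block of Keap1 binding to Nrf2 peptide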
RTF Ca sens inh – cardiac RTF calcium desensitization; P19429+P45379; IANBD-labeled cardiac RTF, Ca2+ fluorescence; inhibition, % at 7.15 µM; 340,000 compounds, 0.12% hits; AID 493244;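 active = inhibition above the mean inhibition of all tested compounds plus 3 SD, cut at about 17% in these data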;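 note: assay run at fixed EC70 calcium of 1.6 mM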
C-LANA FP – inhibitors of KSHV LANA C-terminal domain DNA binding. MBP-C-LANA/FAM-LBS DNA binding, fluorescence polarization. inhibition, % at 9 µM. 340,000 compounds, 0.078% hits. AID 504423;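 active = highest replicate inhibition at or above 60% at 9 µM, even if other replicates fall short; inactive = all replicates below 60% inhibition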;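 note: 0% = neutral control wells and 100% = 4 µM acridine orange control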
RTF Ca sens act – cardiac RTF calcium sensitization. 340,000 compounds, 0.24% hits. IANBD-labeled TnC RTF fluorescence at EC20 calcium; 0% EC20 calcium, 100% full calcium. P19429+P45379. activation, % at 7.2 µM;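 active = activation above the mean over all tested compounds plus 3 SD, cut at about 30% in these data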;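 note: rise in fluorescence read as greater calcium sensitivity of cardiac thin filaments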
E coli Lon inh – E. coli protease La inhibition; P0A9M0; purified E. coli Lon protease, fluorescence polarization; inhibition, % at 7.94 µM; 360,000 compounds, 0.42% hits; AID 602123; in the data active = inhibition above about 13%, passing the limit was not always enough;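 note: 0% = enzyme with probe and DMSO and 100% = no enzyme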
Target sequence (P0A9M0 whole entry, looked up): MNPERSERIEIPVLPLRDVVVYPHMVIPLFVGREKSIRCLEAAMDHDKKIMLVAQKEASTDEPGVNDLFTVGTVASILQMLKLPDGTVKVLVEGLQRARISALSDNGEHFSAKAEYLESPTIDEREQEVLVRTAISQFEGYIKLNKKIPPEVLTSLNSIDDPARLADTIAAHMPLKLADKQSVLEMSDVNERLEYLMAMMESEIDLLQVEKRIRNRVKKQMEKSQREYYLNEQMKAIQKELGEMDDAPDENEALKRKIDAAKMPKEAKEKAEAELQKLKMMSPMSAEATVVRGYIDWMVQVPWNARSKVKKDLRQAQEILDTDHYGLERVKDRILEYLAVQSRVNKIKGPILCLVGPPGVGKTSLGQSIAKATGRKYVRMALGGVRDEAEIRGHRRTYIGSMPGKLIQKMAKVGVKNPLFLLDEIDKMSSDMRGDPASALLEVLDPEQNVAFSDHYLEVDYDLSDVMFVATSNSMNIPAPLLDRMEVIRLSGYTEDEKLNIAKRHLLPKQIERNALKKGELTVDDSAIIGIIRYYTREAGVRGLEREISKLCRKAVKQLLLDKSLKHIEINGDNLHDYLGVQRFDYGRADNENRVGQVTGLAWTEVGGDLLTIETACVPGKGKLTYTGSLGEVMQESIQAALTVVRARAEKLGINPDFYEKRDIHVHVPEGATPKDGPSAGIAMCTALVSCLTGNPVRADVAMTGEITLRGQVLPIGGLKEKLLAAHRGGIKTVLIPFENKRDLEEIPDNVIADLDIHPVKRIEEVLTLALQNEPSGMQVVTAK
LANA-H2B inh – blocks KSHV LANA binding to histone H2A/H2B; Q9QR71; cell-free LANA-H2A/H2B peptide, fluorescence polarization; inhibition, % (test concentration not listed); 320,000 compounds, 0.6% hits; in the data active = inhibition mostly above about 10%, no sharp cut-off; inactive = mostly below about 6.7%
Numbers without * were called inactive; i = inactive; . = no result given; + = active, no number; ! = not confirmed by another sample.

SMILES	Keap1 Nrf2 FP	RTF Ca sens inh	C-LANA FP	RTF Ca sens act	E coli Lon inh	LANA-H2B inh
N=C1/C(=C/c2cccn2Cc2ccc(F)cc2)C(=O)N=C2SC=CN12	-6.7	-5.8	1.9	6.6	10.7	5.0
CCOc1ccc(C(=O)Nc2ccc(N3CCN(C)CC3)cc2)cc1[N+](=O)[O-]	-4.5	-11.4	1.6	4.2	0.5	0.3
CC1=C(C(N)=O)C(c2ccc(Br)cc2)n2nc(CCCO)nc2N1 (stereo unspecified)	-2.4	-3.1	1.8	-2.1	2.2	15.8*
COc1ccccc1NC(=O)c1ccc(NC(=O)COC(=O)C2CCCO2)cc1 (stereo unspecified)	0.2	-0.6	3.8	-7.2	-5.3	.
O=C(c1cc(S(=O)(=O)N2CCOCC2)ccc1Cl)N1CCCCC1CO (stereo unspecified)	6.5	1.0	-5.4	-2.5	-10.0	-8.0
Cc1ccc(C2C(C#N)=C(N)SC(N)=C2C#N)cc1	-65.9	-67.5	-4.6	40.9*	-404.0	.
COC(=O)c1cc(NC(=O)c2cc3ccccc3o2)cc(C(=O)OC)c1	-6.1	2.1	0.7	-3.4	8.0	16.4*
O=C(OCC(=O)c1c[nH]c2ccccc12)c1cccc([N+](=O)[O-])c1	-4.0	-9.2	-0.2	2.3	-3.2	5.4
Cc1cc(C)n(CC(=O)NNC(=O)CC(C)c2ccccc2)n1 (stereo unspecified)	0.8	-3.2	73.3*	0.6	1.2	.
COC(=O)c1ccc(NC(=O)COc2ccc([N+](=O)[O-])cc2)cc1	-5.2	-3.7	-0.5	2.8	4.0	19.8*
Cc1ccc(S(=O)(=O)N/N=C/c2c[nH]c3ccccc23)cc1	-2.7	-8.9	0.1	0.5	4.2	-3.5
COCCn1c(N)c(N(Cc2ccccc2)C(=O)C2CCCC2)c(=O)[nH]c1=O	-2.5	-4.2	0.9	5.0	-6.8	1.8
CCOC(=O)N1CCN(C(=O)c2cc(COc3ccc(OC)cc3Cl)on2)CC1	-4.8	-3.5	0.0	1.6	1.9	-0.9
Cc1ccc(C)c(Cn2nc3c4ccccc4n(Cc4ccccc4)cc-3c2=O)c1	1.1	1.4	-1.5	-4.0	9.8	.
O=C(NCC1CCCO1)C1CCN(S(=O)(=O)c2cc(Cl)ccc2Cl)CC1 (stereo unspecified)	3.0	6.7	0.2	7.2	-8.0	13.2*
CCc1[nH]nc(C(=O)NC2CCCc3c2cnn3-c2cc(C)cc(C)c2)c1C (stereo unspecified)	-3.7	-11.0	-0.1	2.4	-11.3	1.2
CC1(C)C2CCC1(C)C(OCC[N+](C)(C)CC(=O)OC1CCCCC1)C2 (stereo unspecified)	2.0	-20.2	-0.1	3.6	-7.6	27.5*
CN(Cc1ccccc1)C(=O)c1ccc(NC(=O)Cc2ccc(NC(=O)C3CCCN(C(=O)CCc4ccccc4)C3)cc2)cc1 (stereo unspecified)	0.8	-8.4	-0.4	-3.5	-5.8	.
N#CC1=C(N)SC(N)=C(C#N)C1c1ccoc1	.	.	.	.	.	0.1
N#C/C(=C/c1ccc(N2CCOCC2)o1)c1nc2ccccc2[nH]1	-116.2	-194.9	-26.0	244.0*	i	-50.6
CCN(CC(=O)Nc1ccc(NC(C)=O)cc1)CC(=O)Nc1ccccc1C(=O)c1ccccc1	2.3	-3.3	-0.6	-1.8	-3.4	10.2*
Cn1nc(CC(=O)Nc2cccnc2N2CCOCC2)c2ccccc2c1=O	.	.	.	.	.	38.5*
O=[N+]([O-])c1ccc2ccn(C3OCC(O)C(O)C3O)c2c1 (stereo unspecified)	3.0	13.6	-0.1	-1.2	-3.2	-1.5
C[C@H](NC(=O)c1ccccc1Cl)C(=O)OCc1cn2cc(Cl)ccc2n1	2.2	8.8	-0.4	2.0	-9.8	14.6*
CCCCc1ccc(NC(=O)CSCc2cc(=O)[nH][nH]2)cc1	2.7	-8.8	-0.8	-3.5	3.4	-0.1
SMILES	Keap1 Nrf2 FP	RTF Ca sens inh	C-LANA FP	RTF Ca sens act	E coli Lon inh	LANA-H2B inh
NC(=O)Cn1c(O)c(N=NC(=O)CNC(=O)/C=C/c2ccccc2)c2ccccc21	-0.7	-2.7	-0.7	-4.4	4.9	23.2*
C=CCN1C=CC(=C/C=C(/C#N)C(=O)OCC)C=C1	-213.4	-130.0	-58.5	123.0*	i	-48.5
O=[N+]([O-])c1ccc(S(=O)(=O)NCC(c2cccnc2)N2CCc3ccccc32)cc1 (stereo unspecified)	0.9	-0.8	0.8	-18.9	-14.7	-2.7
CC(C)(C)c1ccc(Cn2c(=N)n(CC(O)c3ccco3)c3ccccc32)cc1 (stereo unspecified)	-7.2	-18.7	0.2	6.7	-24.6	18.0*
Cc1ccc(/C=C2\SC(N3CCCC3)=NC2=O)cc1	.	.	.	.	.	-3.8
CCC(=O)c1ccc(N2CCN(C(=O)c3cccs3)CC2)c(F)c1	-3.5	-5.6	.	-4.7	0.9	3.9
CC1CCCN(CCCNC(=O)C2CC(=O)N(CCc3ccccc3)C2)C1 (stereo unspecified)	0.3	-8.8	-0.2	1.1	-4.4	9.3
O=C(CC(c1ccccc1)(c1ccccc1)c1ccccc1)N[C@@H](Cc1ccccc1)C(=O)O	-0.8	9.4	-0.9	-4.2	-6.8	16.1*
CCN1CCN(C(c2ccccc2)c2nnnn2CCc2ccc(OC)c(OC)c2)CC1 (stereo unspecified)	-5.9	-11.5	0.4	-2.5	6.2	15.0*
NNC(=O)CCc1nc2ccc(O)cc2[nH]1	-1.9	-3.7	-0.5	6.3	-3.2	13.0*
O=C(NCCOc1ccc2ccccc2c1)c1cncc(Br)c1	-3.2	-7.2	0.6	1.2	-9.9	-4.5
CCn1c(CN2CCOCC2)nnc1SCC(=O)Nc1ccccc1C	-3.8	-2.4	-0.7	7.9	13.3	127.1*
N#C/C(=C\c1ccc(N2CCOCC2)o1)c1ccccc1	-11.9	-1.6	-1.4	2.6	-19.6	1.7
CCN(CC)S(=O)(=O)c1ccc(C(=O)N2CCN=C2SCc2cccnc2)cc1	-2.9	-4.0	-0.9	6.5	-9.1	25.6*
Cc1ccc(C)c(NC(=O)CCC(=O)N/N=C/c2cc([N+](=O)[O-])ccc2O)c1	1.0	-2.6	-0.1	3.6	-2.5	-1.4
O=C(c1ccc(O)cc1)c1ccc(C(=O)c2ccc(O)cc2)cc1	-2.9	-5.2	-1.5	6.8	-4.5	13.5*
c1ccc(Nc2ccc3c4c(cccc24)CC3)cc1	-1.6	-93.5	-0.5	51.6*	-203.2	-0.7
COc1ccc(-c2ccc(CCC(=O)O)n2CC2CCCO2)cc1 (stereo unspecified)	-5.1	-10.9	1.9	7.1	-14.8	5.8
O=C(O)COc1ccc2nsnc2c1Cl	-3.1	-4.2	0.1	-1.1	-1.7	2.3
